One test addresses IPO9. The experiment in a line: pooled miR-30 sensor sort-seq; sequence = guide strand. The following applies: shRNA.
With TTTGTATTTCGTACTACTGTTG, the sensor-assay potency score (higher = more potent) was -0.688.

The sequence TTTGCTTATCGATTCTCTCAAC displayed a sensor-assay potency score (higher = more potent) of -1.05.

On to TTCTAGCTGAGTGTGCACCAGA, for which the sensor-assay potency score (higher = more potent) was -0.519.

For the sequence TTGCTTTCCATGCTTGCTGTGA, the sensor-assay potency score (higher = more potent) is -0.476.

For the sequence TTTTTGGCTGACTTAGAGCGGG, the sensor-assay potency score (higher = more potent) is -0.902.

For the sequence TTGTATTTCGTACTACTGTTGT, the sensor-assay potency score (higher = more potent) was -0.494.

Consider TTACAGAGTGCCACAGAGCTGA, for which the sensor-assay potency score (higher = more potent) is -0.313.

Take TAATCTGTTCTTCAGCAGCCGC: the sensor-assay potency score (higher = more potent) was -1.2.

As to TATAGGAGAATGTATCATCATC, the sensor-assay potency score (higher = more potent) was -0.789.

TTGTCATCTGCATTGATGCCAT returned a sensor-assay potency score (higher = more potent) of -0.517.

The sequence TATTGTTTCAAGATGACTGATG displayed a sensor-assay potency score (higher = more potent) of -0.429.

The next test addresses IQCF1. The description is as above. The following applies: shRNA.
Sequence ATCTTTGTCAGAGAGCTTCTTT yielded a sensor-assay potency score (higher = more potent) of 0.163.

TTGTCCACTGTCTGTGTCTCAA came in with a sensor-assay potency score (higher = more potent) of -0.831.

Turning to TTGAGCACCTGGCAATAGCGTC, the sensor-assay potency score (higher = more potent) is -1.02.

TAGCCTCTGCCTTTGACTCTGC had a sensor-assay potency score (higher = more potent) of -0.296.

Sequence TTCTTCAGAATCTTGGACAGTA registered a sensor-assay potency score (higher = more potent) of 0.482.

TTGGCTGTGACTCTGTACTGGC registered a sensor-assay potency score (higher = more potent) of -0.0836.

Turning to ATACACTCTGTCACAATGCAAG, the sensor-assay potency score (higher = more potent) was -1.11.

TACCGTATCTTTGTCAGAGAGC showed a sensor-assay potency score (higher = more potent) of -0.874.

In turn, TTTGAGGGTTCCTTCGTCTTTT displayed a sensor-assay potency score (higher = more potent) of -0.864.

Take TTTCTCATTGGCATTGTCCACT: the sensor-assay potency score (higher = more potent) was -0.377.

Sequence TTGATCTTGGTGGCTACCGTAT registered a sensor-assay potency score (higher = more potent) of -0.916.

For TGGAGTTTTAGCCTCTGCCTTT, the sensor-assay potency score (higher = more potent) was -0.954.

The target in the next test is IQCJ. The description is as above. The following applies: shRNA.
For TAGAGGATTCTGCAATCTTTTC, the sensor-assay potency score (higher = more potent) was -1.5.

In the case of TCGCTGAATGATTTTCACCTTT, the sensor-assay potency score (higher = more potent) was -0.759.

TTGAGAGTATGTATGAACCCAG displayed a sensor-assay potency score (higher = more potent) of 0.0169.

Sequence TCTCTGAGGAGACAGAGGGTGG returned a sensor-assay potency score (higher = more potent) of -1.51.

In the case of TCCATCATTAACTTGTTCTAGA, the sensor-assay potency score (higher = more potent) is -0.697.

In the case of TTTTCCATCATTAACTTGTTCT, the sensor-assay potency score (higher = more potent) was -0.253.

In turn, TTCCATCATTAACTTGTTCTAG came in with a sensor-assay potency score (higher = more potent) of -0.41.

ATATTTTCCATCATTAACTTGT had a sensor-assay potency score (higher = more potent) of 0.105.

Sequence TAGAGAAGAATCACCTTCCTTC had a sensor-assay potency score (higher = more potent) of 0.583.

With TTCTCTGAGGAGACAGAGGGTG, the sensor-assay potency score (higher = more potent) is -0.857.

TCGGAGAAGGTGTTCATGCTGA displayed a sensor-assay potency score (higher = more potent) of -0.401.

In the next test the target is IREB2. The description is as above. The following applies: shRNA.
TTATGTGTGAATCTGTGCCGAC returned a sensor-assay potency score (higher = more potent) of -0.0474.

For TAAAGTAAGAGAAACTGGCAGA, the sensor-assay potency score (higher = more potent) is -0.195.

In the case of TTCGAAACAATTTCACAGCTTT, the sensor-assay potency score (higher = more potent) worked out at 1.18.

As for TAGTATAACATGTTCTTCCTCT, the sensor-assay potency score (higher = more potent) came out at 0.5.

In turn, TTTAGATACATCGAAGAACTTC showed a sensor-assay potency score (higher = more potent) of -0.321.

Consider TCAACTGTAAGATCTGTCGGAC, for which the sensor-assay potency score (higher = more potent) was determined as 0.203.

Source of the values: the OligoGym collection.
Further: reference of the scale not given here.
